# Experimental data taken from the supplement of paper PMC10849652.
# The full data set covers some 7,900 targets. This sample favours those with a hit. About 0.6% of all pairs of compound and target were hits. Values without a mark were called inactive.
# Tests used:
# Assay in all cases: log2 fold change, soluble protein after heating vs DMSO (PISA); higher = thermal stabilisation; K562 cells, 10 uM, 30 min; active = over 0.2 and 3.5 SD of the protein, either way, in both replicates (recomputed)
# [1] = compound: Cc1ccc(NC(=O)c2ccc(CN3CC[C@H](N(C)C)C3)c(C(F)(F)F)c2)cc1Nc1nccc(-c2cncnc2)n1 [bafetinib]
# Outline: (§1)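 K562 cells at 2×10^6 cells/mL were given 10 μM compound for 30 min. Aliquots then went through 3 min of heating across 48°C-58°C, were pooled, and were extracted in PBS with 0.5% NP-40 at 4°C, and the supernatant after 21,000xg for 90 min was quantified by TMTpro 16plex LC-MS/MS with channel sums equalised. Thermal stability relative to control samples, from duplicates, is given as log2 fold change.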
# [2] = compound: Cc1cccc(CC(=O)N2CCc3c2ccc(-c2cn(C)c4ncnc(N)c24)c3F)n1
# Outline: as §1
# [3] = compound: Cc1cn(-c2cc(NC(=O)c3ccc(C)c(Nc4nccc(-c5cccnc5)n4)c3)cc(C(F)(F)F)c2)cn1 [nilotinib]
# Outline: as §1
# [4] = compound: Cc1nc(Nc2n[nH]c3c2CN(C(=O)N[C@H](CN(C)C)c2ccccc2)C3(C)C)c2sccc2n1
# Outline: as §1
# [5] = compound: Cc1nc(Nc2ncc(C(=O)Nc3c(C)cccc3Cl)s2)cc(N2CCN(CCO)CC2)n1 [dasatinib]
# Outline: as §1
# [6] = compound: Cc1ncc(-c2ccnc(Nc3ccc(S(C)(=O)=O)cc3)n2)n1C(C)C
# Outline: as §1
# [7] = compound: Cn1cc(-c2ccc3c(c2)CCN3C(=O)Cc2cccc(C(F)(F)F)c2)c2c(N)ncnc21
# Outline: as §1
# [8] = compound: Cn1cc(-c2ccc3nnc(C(F)(F)c4ccc5ncccc5c4)n3n2)cn1
# Outline: as §1
# [9] = compound: Cn1cncc1[C@@](N)(c1ccc(Cl)cc1)c1ccc2c(c1)c(-c1cccc(Cl)c1)cc(=O)n2C [tipifarnib]
# Outline: as §1
# [10] = compound: FC(F)(F)c1ccc(/C=C/c2nc(COc3ccc(CCCCn4ccnn4)cc3)co2)cc1 [mubritinib]
# Outline: as §1
# Chain of UniProt Q8N2W9 (Q8N2W9 whole entry, looked up): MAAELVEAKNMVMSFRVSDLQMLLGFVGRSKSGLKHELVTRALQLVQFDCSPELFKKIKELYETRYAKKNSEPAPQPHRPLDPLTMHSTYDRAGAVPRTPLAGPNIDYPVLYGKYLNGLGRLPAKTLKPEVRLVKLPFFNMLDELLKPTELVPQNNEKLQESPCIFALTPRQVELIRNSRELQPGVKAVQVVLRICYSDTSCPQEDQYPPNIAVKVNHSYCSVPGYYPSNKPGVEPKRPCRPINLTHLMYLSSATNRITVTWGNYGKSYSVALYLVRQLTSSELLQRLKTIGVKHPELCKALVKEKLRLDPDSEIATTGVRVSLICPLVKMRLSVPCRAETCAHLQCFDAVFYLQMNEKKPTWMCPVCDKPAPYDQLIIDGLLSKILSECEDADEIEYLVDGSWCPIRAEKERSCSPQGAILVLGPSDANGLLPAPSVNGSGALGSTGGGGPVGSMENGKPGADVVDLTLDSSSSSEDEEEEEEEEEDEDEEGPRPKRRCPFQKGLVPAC
# Chain of UniProt P78356 (P78356 whole entry, looked up): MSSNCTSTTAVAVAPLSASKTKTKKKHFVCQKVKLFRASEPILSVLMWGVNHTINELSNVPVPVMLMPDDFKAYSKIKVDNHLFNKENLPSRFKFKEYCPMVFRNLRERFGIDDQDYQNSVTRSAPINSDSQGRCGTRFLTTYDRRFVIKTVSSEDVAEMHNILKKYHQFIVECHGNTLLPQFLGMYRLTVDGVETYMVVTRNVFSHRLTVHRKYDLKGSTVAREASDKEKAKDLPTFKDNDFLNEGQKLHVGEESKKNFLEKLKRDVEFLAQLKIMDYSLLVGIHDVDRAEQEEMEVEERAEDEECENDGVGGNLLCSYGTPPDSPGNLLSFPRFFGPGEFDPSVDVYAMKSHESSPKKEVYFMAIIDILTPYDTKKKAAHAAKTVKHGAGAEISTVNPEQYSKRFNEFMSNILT
# Chain of UniProt Q8WUK0 (Q8WUK0 whole entry, looked up): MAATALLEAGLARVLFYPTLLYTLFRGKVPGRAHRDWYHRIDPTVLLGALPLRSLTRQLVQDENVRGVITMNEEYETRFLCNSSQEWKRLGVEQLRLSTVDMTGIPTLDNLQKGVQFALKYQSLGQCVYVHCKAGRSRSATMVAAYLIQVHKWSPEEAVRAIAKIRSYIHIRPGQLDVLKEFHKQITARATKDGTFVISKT
# Chain of UniProt Q8WUM4 (Q8WUM4 whole entry, looked up): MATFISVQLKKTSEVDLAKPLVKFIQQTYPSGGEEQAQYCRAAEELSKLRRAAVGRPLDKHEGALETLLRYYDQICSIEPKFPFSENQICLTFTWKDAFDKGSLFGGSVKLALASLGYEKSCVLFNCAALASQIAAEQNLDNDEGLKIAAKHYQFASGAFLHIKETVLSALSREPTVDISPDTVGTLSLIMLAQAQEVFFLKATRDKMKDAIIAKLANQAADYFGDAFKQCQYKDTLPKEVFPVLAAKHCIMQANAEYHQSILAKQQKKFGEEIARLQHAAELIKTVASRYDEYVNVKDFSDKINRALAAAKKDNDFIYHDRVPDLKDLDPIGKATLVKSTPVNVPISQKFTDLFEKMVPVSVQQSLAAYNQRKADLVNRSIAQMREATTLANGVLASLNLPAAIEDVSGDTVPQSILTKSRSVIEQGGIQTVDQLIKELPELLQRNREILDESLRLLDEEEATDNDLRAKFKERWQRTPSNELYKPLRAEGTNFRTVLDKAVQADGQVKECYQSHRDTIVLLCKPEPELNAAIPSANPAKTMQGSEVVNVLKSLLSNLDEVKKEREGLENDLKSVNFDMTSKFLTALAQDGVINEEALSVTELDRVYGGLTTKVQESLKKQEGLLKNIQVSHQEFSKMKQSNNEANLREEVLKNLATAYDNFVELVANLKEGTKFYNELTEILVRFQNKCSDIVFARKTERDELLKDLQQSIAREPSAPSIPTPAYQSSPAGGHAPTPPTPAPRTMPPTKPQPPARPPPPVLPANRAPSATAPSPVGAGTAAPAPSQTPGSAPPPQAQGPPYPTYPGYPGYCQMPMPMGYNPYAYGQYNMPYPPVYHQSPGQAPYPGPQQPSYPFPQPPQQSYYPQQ
# Chain of UniProt O94913 (O94913 whole entry, looked up): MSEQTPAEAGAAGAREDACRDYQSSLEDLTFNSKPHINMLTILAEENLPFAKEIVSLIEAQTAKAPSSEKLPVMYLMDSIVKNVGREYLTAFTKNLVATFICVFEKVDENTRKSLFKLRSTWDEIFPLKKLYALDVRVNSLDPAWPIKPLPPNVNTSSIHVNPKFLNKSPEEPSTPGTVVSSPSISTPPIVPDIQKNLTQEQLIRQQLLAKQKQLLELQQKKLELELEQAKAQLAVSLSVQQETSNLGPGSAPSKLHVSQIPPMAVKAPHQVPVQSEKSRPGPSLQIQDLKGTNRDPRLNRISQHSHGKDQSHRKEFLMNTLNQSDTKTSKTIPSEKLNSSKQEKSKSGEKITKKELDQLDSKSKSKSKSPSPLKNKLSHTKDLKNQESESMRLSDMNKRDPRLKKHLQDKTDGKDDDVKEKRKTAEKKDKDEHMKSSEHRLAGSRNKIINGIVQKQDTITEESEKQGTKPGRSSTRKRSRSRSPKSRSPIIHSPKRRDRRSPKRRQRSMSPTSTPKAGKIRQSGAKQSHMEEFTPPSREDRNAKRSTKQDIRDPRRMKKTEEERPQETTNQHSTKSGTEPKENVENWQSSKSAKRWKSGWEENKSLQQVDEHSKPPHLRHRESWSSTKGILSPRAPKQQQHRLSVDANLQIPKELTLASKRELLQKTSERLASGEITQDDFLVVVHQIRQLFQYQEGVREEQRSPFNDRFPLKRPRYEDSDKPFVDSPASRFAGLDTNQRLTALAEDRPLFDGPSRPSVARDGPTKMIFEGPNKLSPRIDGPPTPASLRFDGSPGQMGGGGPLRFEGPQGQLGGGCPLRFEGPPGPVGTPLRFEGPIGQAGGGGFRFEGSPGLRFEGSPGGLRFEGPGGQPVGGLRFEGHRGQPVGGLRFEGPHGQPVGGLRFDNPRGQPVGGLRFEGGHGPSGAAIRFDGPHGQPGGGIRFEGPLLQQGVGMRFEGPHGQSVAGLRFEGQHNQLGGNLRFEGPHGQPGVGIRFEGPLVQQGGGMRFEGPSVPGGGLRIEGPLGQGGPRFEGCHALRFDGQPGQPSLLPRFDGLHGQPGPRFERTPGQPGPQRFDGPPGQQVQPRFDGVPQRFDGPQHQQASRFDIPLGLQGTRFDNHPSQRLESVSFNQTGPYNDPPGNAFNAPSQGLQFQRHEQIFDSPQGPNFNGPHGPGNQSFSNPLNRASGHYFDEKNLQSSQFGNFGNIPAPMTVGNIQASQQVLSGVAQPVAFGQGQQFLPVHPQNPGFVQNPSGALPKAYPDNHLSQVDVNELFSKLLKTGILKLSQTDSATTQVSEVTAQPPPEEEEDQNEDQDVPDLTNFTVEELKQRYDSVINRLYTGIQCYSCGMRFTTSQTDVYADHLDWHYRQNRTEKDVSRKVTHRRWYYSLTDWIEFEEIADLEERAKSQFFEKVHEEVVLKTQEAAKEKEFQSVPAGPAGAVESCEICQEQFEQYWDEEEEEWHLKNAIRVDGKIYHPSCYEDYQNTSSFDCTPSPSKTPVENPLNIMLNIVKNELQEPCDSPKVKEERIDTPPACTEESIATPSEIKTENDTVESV
# Chain of UniProt Q02156 (Q02156 whole entry, looked up): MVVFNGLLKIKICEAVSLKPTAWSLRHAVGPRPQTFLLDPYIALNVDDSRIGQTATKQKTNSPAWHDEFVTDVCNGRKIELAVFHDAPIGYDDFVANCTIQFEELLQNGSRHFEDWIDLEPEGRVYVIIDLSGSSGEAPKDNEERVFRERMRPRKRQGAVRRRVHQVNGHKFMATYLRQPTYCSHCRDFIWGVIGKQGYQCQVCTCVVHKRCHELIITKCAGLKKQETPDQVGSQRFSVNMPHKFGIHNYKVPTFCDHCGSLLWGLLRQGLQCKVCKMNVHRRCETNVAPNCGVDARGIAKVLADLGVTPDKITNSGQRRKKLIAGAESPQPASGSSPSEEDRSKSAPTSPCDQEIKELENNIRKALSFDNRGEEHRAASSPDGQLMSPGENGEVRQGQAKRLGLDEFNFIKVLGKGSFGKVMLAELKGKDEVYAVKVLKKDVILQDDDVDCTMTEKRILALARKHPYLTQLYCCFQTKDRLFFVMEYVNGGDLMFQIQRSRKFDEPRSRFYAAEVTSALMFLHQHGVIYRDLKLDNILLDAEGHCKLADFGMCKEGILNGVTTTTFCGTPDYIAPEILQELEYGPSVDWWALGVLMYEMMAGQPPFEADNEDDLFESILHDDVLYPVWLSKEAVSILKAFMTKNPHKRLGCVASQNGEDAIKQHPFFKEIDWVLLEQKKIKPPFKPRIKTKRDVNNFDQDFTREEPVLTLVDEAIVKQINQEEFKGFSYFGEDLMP
# Chain of UniProt P60484 (P60484 whole entry, looked up): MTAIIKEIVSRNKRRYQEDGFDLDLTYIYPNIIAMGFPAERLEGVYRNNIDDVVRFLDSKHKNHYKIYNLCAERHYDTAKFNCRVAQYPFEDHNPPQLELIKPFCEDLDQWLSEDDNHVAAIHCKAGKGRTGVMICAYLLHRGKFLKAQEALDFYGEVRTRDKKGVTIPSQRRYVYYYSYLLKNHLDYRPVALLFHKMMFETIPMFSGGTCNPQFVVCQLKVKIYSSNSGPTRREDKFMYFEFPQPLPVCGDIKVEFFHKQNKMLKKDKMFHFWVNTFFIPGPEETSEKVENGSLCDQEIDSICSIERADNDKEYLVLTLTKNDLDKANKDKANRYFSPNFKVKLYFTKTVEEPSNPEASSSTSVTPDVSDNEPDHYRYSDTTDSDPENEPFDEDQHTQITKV
# Chain of UniProt Q8N5Y8 (Q8N5Y8 whole entry, looked up): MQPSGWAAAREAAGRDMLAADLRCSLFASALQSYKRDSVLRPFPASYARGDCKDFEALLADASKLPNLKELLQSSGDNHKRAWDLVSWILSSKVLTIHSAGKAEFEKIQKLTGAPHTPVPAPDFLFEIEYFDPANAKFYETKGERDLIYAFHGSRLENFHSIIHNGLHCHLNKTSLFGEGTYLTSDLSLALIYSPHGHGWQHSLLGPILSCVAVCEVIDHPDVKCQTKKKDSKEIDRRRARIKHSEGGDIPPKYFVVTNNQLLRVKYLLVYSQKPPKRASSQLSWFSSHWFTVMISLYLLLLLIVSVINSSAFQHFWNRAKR
Target,log2 fold change [1],log2 fold change [2],log2 fold change [3],log2 fold change [4],log2 fold change [5],log2 fold change [6],log2 fold change [7],log2 fold change [8],log2 fold change [9],log2 fold change [10]
POGLUT1 (UniProt Q8NBL1),0.009,0.122,-0.001,0.03,0.024,-0.049,-0.022,-0.073,0.048,-0.046
PUF60 (UniProt Q9UHX1),0.077,-0.04,-0.022,-0.703 (active),-0.085,-0.001,0.008,-0.046,-0.034,0.024
POLR2D (UniProt O15514),0.009,-0.076,-0.028,0.122,-0.013,0.202,-0.036,0.034,-0.01,0.052
PIP4K2B (UniProt P78356),0.258,0.011,0.085,0.05,0.139,0.538 (active),0.055,0.172,-0.03,-0.083
PCBP2 (UniProt F8VRH0),0.293,-0.039,-0.347,-0.215,-0.146,-0.009,0.112,,0.067,0.129
PRKCE (UniProt Q02156),0.001,0.02,-0.024,-0.335 (active),-0.118,0.004,0.051,,-0.049,0.052
PTTG1IP (UniProt P53801),-0.105,-0.053,-0.061,0.054,-0.002,-0.099,0.036,,0.036,-0.012
PPP1R12C (UniProt Q9BZL4),-0.085,0.612 (active),0.069,-0.26,-0.065,-0.213,,-0.018,-0.219,-0.118
PPP2R5B (UniProt Q15173),0.006,-0.057,-0.187,0.095,-0.047,-0.042,,,-0.067,-0.023
PRKAR1A (UniProt P10644),0.232,-0.006,0.12,0.195,-0.046,0.152,0,0.281,0.231,-0.169
PTPMT1 (UniProt Q8WUK0),-0.16,-0.003,0.069,-0.013,-0.138,0.029,-0.056,-0.132,0.026,-0.006
PSMD9 (UniProt O00233),-0.038,0.199,-0.011,0.016,0.037,0.008,0.018,0.034,0.04,0.009
PTRH2 (UniProt Q9Y3E5),-0.022,0.017,0.039,-0.011,-0.004,0.046,0.044,-0.019,0.042,-0.009
PARP16 isoform 3 (UniProt Q8N5Y8),0.096,-0.005,-0.034,-0.019,-0.009,0.053,0.011,,-0.092,0.089
PLCL1 (UniProt Q15111),-0.045,0.039,-0.06,-0.197,,-0.324,-0.116,0.028,,-0.018
PSME4 (UniProt Q14997),0.069,0.141,-0.057,0.016,-0.084,-0.098,0.015,-0.006,-0.036,0.052
PMPCB (UniProt O75439),0.035,0.025,-0.054,0.089,0.098,-0.04,0.105,0.046,0.269 (active),0.053
PIGH (UniProt Q14442),-0.037,-0.01,,,-0.053,,0.099,0.009,0.056,0.04
PRPF40A (UniProt O75400),-0.014,0.005,-0.085,-0.058,-0.05,-0.135,0.082,0.048,0.045,-0.013
PGM3 isoform 4 (UniProt O95394),0.056,0.153,-0.022,0.021,-0.145,-0.003,0.106,0.02,-0.079,0.293 (active)
PSMD5 (UniProt Q16401),-0.09,0.006,-0.015,-0.026,-0.026,0.006,0.018,0.002,-0.05,0.023

Target,log2 fold change [1],log2 fold change [2],log2 fold change [3],log2 fold change [4],log2 fold change [5],log2 fold change [6],log2 fold change [7],log2 fold change [8],log2 fold change [9],log2 fold change [10]
PLK1 (UniProt P53350),-0.048,0.003,-0.062,-1.37 (active),-0.125,0.152,0.006,-0.013,0.019,0.003
PI4K2B (UniProt Q8TCG2),-0.084,0,0.124,-0.052,-0.101,-0.167,0.11,0.146,,0.053
POLR2I (UniProt P36954),-0.044,0.024,-0.026,0.233,0.079,0.338,-0.029,0.021,0.072,-0.054
PLD3 (UniProt Q8IV08),-0.308 (active),-0.007,-0.043,0.064,-0.024,-0.03,-0.007,0.013,-0.01,0.035
PDE6D (UniProt O43924),0.266,0.169,0.191,-0.238,0.026,0.011,0.385,,,0.565
POLR2B (UniProt P30876),0.024,-0.005,0.079,0.054,-0.055,0.324 (active),-0.054,-0.006,-0.029,-0.014
PCLAF (UniProt Q15004),-0.015,-0.1,-0.027,0.105,0.065,-0.081,-0.112,-0.069,-0.019,-0.095
PELP1 (UniProt Q8IZL8),0.005,-0.115,-0.007,0.007,0.004,-0.047,0.064,-0.034,0.063,-0.009
PATL1 (UniProt Q86TB9),-0.007,0.034,,,-0.032,,0.08,-0.013,0.039,-0.04
PTK2B (UniProt Q14289),-0.024,-0.063,0.14,0.104,-0.043,0.276,-0.113,-0.014,-0.521,-0.003
PRKCA (UniProt P17252),-0.043,-0.066,-0.011,-0.173,-0.233,-0.005,0.082,-0.022,-0.026,0.054
POP1 (UniProt Q99575),0.019,0.002,0.074,-0.018,0.039,-0.037,0.042,0.007,-0.036,-0.006
PARL (UniProt Q9H300),-0.169,0.061,0.047,-0.011,0.015,0.018,0.017,0.051,-0.023,0.021
PKM isoform 2 (UniProt P14618),-0.155,0.029,0.121,-0.104,-0.014,0.198,,0.017,0.209,0.05
PRKACA (UniProt P17612),-0.044,0.107,-0.038,0.71 (active),-0.107,-0.051,0.01,-0.117,-0.036,0.066
PRG4 (UniProt Q92954),-0.095,0.104,-0.05,0.065,0,0.258,0.203,0.068,,-0.016
PMVK (UniProt Q15126),0.057,-0.203,-0.214,-0.064,-0.308,-0.139,-0.098,,,-0.025
PRPF38B (UniProt Q5VTL8),-0.016,-0.015,0.049,-1.9 (active),-0.022,-0.008,0.012,-0.04,-0.067,0.004
PDCD6IP (UniProt Q8WUM4),0.042,0.157,-0.116,-0.205,-0.283,0.069,0.016,0.068,-0.221,0.105
PRPF4B (UniProt Q13523),0.188,-0.096,0.153,-0.626 (active),0.081,-0.163,0.005,-0.056,0.117,0.069
PSD3 (UniProt Q9NYI0),,,-0.117,0.029,,0.014,-0.002,0.071,-0.062,-0.035

Target,log2 fold change [1],log2 fold change [2],log2 fold change [3],log2 fold change [4],log2 fold change [5],log2 fold change [6],log2 fold change [7],log2 fold change [8],log2 fold change [9],log2 fold change [10]
PRR14L (UniProt Q5THK1),,-0.156,-0.027,-0.044,,-0.007,0.019,,-0.039,
PDE4A (UniProt P27815),-0.157,,,,,,-0.016,0.021,-0.108,
PTEN isoform 2 (UniProt P60484),,0.158,,,,,,-0.087,-0.212,
PTP4A2 (UniProt Q12974),-0.045,,0.007,-0.056,0.089,-0.43 (active),0.094,-0.013,0.048,0.047
PEX5 isoform 4 (UniProt P50542),,,,,0.139,,0.219,-0.078,,
PUF60 isoform 2 (UniProt Q9UHX1),-0.089,,,,-0.173,,0.043,-0.103,-0.159,-0.257
PIM1 isoform 2 (UniProt P11309),,-0.263,,,,,,,,0.721
POLR2C (UniProt P19387),0.012,,-0.042,0.073,-0.031,0.3 (active),0.003,-0.06,-0.081,-0.097
PLCXD1 (UniProt Q9NUJ7),-0.642 (active),,,,,,,-0.099,,
PAN2 (UniProt Q504Q3),-0.052,,-0.123,-0.02,0.013,-0.09,,,,
PHRF1 (UniProt Q9P1Y6),,,,,,,,0.084,0.159,-0.099
PCF11 (UniProt O94913),-0.099,0.078,,,,,-0.095,0.007,0.168,0.179
PRKX (UniProt P51817),-0.039,,,,,,,,,0.108
PSMA3 (UniProt G3V4X5),0.159,,,,,,,0.174,0.067,
PMS2CL (UniProt Q68D20),,,-0.189,-0.154,,0.115,,-0.128,,-0.054
PHC3 isoform 7 (UniProt Q8NDX5),0.222,,-0.187,0.01,,0,0.018,,-0.016,0.191
POGZ (UniProt Q7Z3K3),,0.174,,,-0.318,,0.072,0.061,-0.124,
PSMD8 (UniProt K7EK21),,,,,,,-0.216,,,
PIAS4 (UniProt Q8N2W9),,0,,,-0.116,,,0.313,0.002,0.199
